A selection: hits, their analogues and other compounds. The true share with any hit is near 5.4%.
PHOSPHO1 block: PHOSPHO1 (human) inhibition; recombinant PHOSPHO1, absorbance phosphatase assay; inhibition, % at 13.3 µM; 1.1% of 290,000 active; AID 1565; Q8TCT1; in the data active = inhibition above about 60%
aDG glyco act: alpha-DG glycosylation activation. Pro5-aDG cells, alpha-DG glycosylation AlphaScreen (IIH6); 0% Pro5, 100% B10-LARGE cell signal. activation, % at 10 µM. 0.22% of 360,000 active. AID 624168;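 active = activation of at least 8% versus controls, or a plate z-score of at least 8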;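 note: Pro5 are CHO cells carrying HIG-tagged alpha-DG that lacks glycosylation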
ALR H2O2 inh: human ALR oxidase inhibition via reduced H2O2. 3.8% of 290,000 active. P55789. AID 485317. purified ALR, DTT oxidation, H2O2 HRP-luminol luminescence. inhibition, % (test concentration not listed);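 active = mean replicate inhibition above about 79%, with every replicate also reaching it, limit read from the data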
rCAG binder: molecules binding r(CAG) RNA repeats; r(CAG) RNA repeat, TO-PRO-1 dye displacement fluorescence; inhibition, % at 3 µM; 1.3% of 370,000 active;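 active = inhibition above the plate cutoff, the mean of all test compounds on that plate plus 3 SD, cut at about 35% in these data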;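 note: higher means more dye released from RNA so lower well fluorescence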
A3A deaminase: blocks human APOBEC3A ssDNA deamination; inhibition, % at 20 µM; 0.41% of 330,000 active; recombinant A3A, FAM/TAMRA ssDNA deamination fluorescence;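 active = at least 40% inhibition at 20 µM here, with at most 30% in a related deaminase screen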
A3G deaminase: inhibitors of human APOBEC3G DNA deaminase | recombinant A3G, ssDNA deamination FAM/TAMRA fluorescence | 0.28% of 330,000 active | inhibition, % at 20 µM | AID 493012;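 active = inhibition of at least 40% at 20 µM, with no more than 30% in the related APOBEC3A deaminase screen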
Target sequence (Q9HC16 whole entry, looked up): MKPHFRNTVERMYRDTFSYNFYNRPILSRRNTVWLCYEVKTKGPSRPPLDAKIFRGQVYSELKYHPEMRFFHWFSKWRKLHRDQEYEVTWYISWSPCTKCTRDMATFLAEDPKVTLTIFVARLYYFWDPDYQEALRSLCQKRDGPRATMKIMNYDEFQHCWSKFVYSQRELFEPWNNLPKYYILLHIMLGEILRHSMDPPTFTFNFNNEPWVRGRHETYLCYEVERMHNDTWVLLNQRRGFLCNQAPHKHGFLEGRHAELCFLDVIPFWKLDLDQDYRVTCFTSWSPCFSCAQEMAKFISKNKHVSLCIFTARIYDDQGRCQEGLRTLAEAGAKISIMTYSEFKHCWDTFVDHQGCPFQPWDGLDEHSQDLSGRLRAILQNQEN
Large screens that a line does not name were inactive.

CCOc1cc(/C=C2\SC(N)=NC2=O)ccc1O	ALR H2O2 inh 98
CCOC(=O)c1sc(NS(=O)(=O)c2ccccc2)nc1C	none
CC1=C(C)C(=O)C(N2CCOCC2)=CC1=O	aDG glyco act 5.3 (no result: ALR H2O2 inh, A3A deaminase, A3G deaminase)
CCCCCN1C2=NCCN2c2ccccc21	ALR H2O2 inh 96.3
CCN(CC)C(=O)C(=O)c1cccn1-c1cccc(Cl)c1C#N	none
N#Cc1c(NC(=O)C(=O)NCCCN2CCOCC2)sc2c1CCCC2	ALR H2O2 inh 96
O=C(Oc1ccc(/C=N/O)cc1)c1ccccc1Cl	ALR H2O2 inh 99
COC(=O)[C@]12C[C@H](CC(=O)NCCc3ccccc3OC)C(=O)N(Cc3cccc4ccccc34)C1=C[C@H](C(C)(C)C)O[C@@H]2C	none (no result: PHOSPHO1 block, aDG glyco act, ALR H2O2 inh, A3A deaminase, A3G deaminase)
CN(C)C(=O)/C(C#N)=C\c1cc(Br)c(Sc2ccc(Cl)cc2)o1	ALR H2O2 inh 93.3 (no result: rCAG binder, A3A deaminase, A3G deaminase)
CC(=O)c1ccccc1OC(=O)COc1ccc(Cl)cc1C	ALR H2O2 inh 96 (no result: aDG glyco act)
CC(C)n1c(N2CCN(S(=O)(=O)c3cccc([N+](=O)[O-])c3)CC2)nc2ccccc21	PHOSPHO1 block 61.1
CN1C(=O)C2C(c3ccc(N(C)C)cc3)NN(Cc3ccccc3)C2C1=O (configuration not stated)	ALR H2O2 inh 98
COc1ccc(N2CCN(C(=O)c3ccc(C)cc3Cl)CC2)cc1	ALR H2O2 inh 92
COCc1[nH]nc2c1C(c1ccc(F)cc1)N(Cc1ccccc1)C2=O (configuration not stated)	none (no result: PHOSPHO1 block, aDG glyco act, ALR H2O2 inh, A3A deaminase, A3G deaminase)
CC(NC(=O)OCc1ccccc1)c1ccccc1 (configuration not stated)	none (no result: PHOSPHO1 block)
CCOC(=O)C1CCN(C2=NC(=O)/C(=C/c3ccc(O)cc3)S2)CC1	ALR H2O2 inh 98
CC1CCN(Cc2ccc(NC(=O)CC3Oc4ccccc4NC3=O)cc2)CC1 (configuration not stated)	ALR H2O2 inh 92
CSc1ccccc1NC(=O)CSCc1nc2sc(C)c(C)c2c(=O)[nH]1	none (no result: PHOSPHO1 block)
CC(=O)Nc1cc(-c2cccc(C(=O)NCCO)c2)cn2c(-c3cccc(C(F)(F)F)c3)cnc12	none (no result: PHOSPHO1 block, ALR H2O2 inh, A3A deaminase, A3G deaminase)
COC(=O)C(NNc1ccccc1C)(NC(=O)c1ccc(F)cc1)C(F)(F)F (configuration not stated)	ALR H2O2 inh 98
Cc1cc(-c2ccc(S(=O)(=O)NCc3ccc(Cl)cc3)cc2)on1	none (no result: PHOSPHO1 block, ALR H2O2 inh, A3A deaminase, A3G deaminase)
CCOC(=O)c1sc(N)c(C(=O)OC)c1C	none
O=C(Nc1c(-c2ccc(C(F)(F)F)cc2)nc2ncccn12)C1CC1	none (no result: PHOSPHO1 block, aDG glyco act, ALR H2O2 inh, A3A deaminase, A3G deaminase)
C/C(=N\NC(=O)COc1ccc(C#N)cc1)c1ccc(N2CCOCC2)cc1	ALR H2O2 inh 99
Cc1ccc(-n2c(O)c(/C=C3/C(c4ccccc4)=Nc4ccccc43)c(=O)[nH]c2=O)cc1	ALR H2O2 inh 98
Nc1[nH]c(C(=O)c2ccc(Br)cc2)c(-c2c(F)cccc2F)c1C(=O)NCCc1c[nH]c2ccccc12	none (no result: PHOSPHO1 block, aDG glyco act, ALR H2O2 inh, A3A deaminase, A3G deaminase)
COc1ccccc1CN(C)C(=O)C1CCCN(c2nc3ccccc3o2)C1 (configuration not stated)	none (no result: PHOSPHO1 block, aDG glyco act, ALR H2O2 inh, A3A deaminase, A3G deaminase)
CCCN(C(=O)C1CCCN(c2ncnc3c2nc2n3CCCCC2)C1)c1ccccc1C (configuration not stated)	none (no result: PHOSPHO1 block, aDG glyco act, ALR H2O2 inh, A3A deaminase, A3G deaminase)
Cc1c(Br)cc(C(=O)NCc2ccco2)c(C)c1C	ALR H2O2 inh 98
COc1ccccc1/C=C/C=N/n1c(-c2n[nH]c3c2CCC3)n[nH]c1=S	none
Cn1ccnc1Sc1nc2ccccc2nc1NS(=O)(=O)c1ccccc1	PHOSPHO1 block 73
CCC(=O)OC1(C)C(=O)C=C2C=C(c3ccc(C#N)cc3)OC=C2C1=O (configuration not stated)	rCAG binder 42.4 (no result: PHOSPHO1 block)
O=C(CSc1nnc(-c2cnccn2)n1Cc1ccco1)c1ccc2ccccc2c1	PHOSPHO1 block 86
Cc1nc2sccn2c1-c1csc(NCc2ccccc2)n1	aDG glyco act 5.9
O=C(O)/C=C\C(=O)Nc1ccccc1N1CCN(c2ccccc2)CC1	ALR H2O2 inh 98 (no result: PHOSPHO1 block)
Cc1nn(C2CCCCC2)c(N)c1-c1ccccc1	ALR H2O2 inh 97
COC(=O)C(C)Sc1ncnc2c1nnn2-c1ccc(F)cc1 (configuration not stated)	ALR H2O2 inh 98

High-throughput results from PubChem.
